This is a sample that favours compounds with a hit; in the whole collection about 1.5% have one here.
CRFBP-R2 block: antagonists of CRF-BP/CRF-R2 complex, primary screen, cell-based, HEK293, calcium dye fluorescence, uHTS; CRF-induced calcium fluorescence; inhibition, % at 11.8 µM; actives 0.59% (n = 350,000);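 active means inhibition of the ligand-induced calcium signal above about 50% at the single tested concentration, limit read from the data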
V-ATPase pH: regulators of yeast V-ATPase proton pumping, primary screen, pHLuorin cytosolic pH fluorescence; S. cerevisiae; response, % at 10 µM; actives 0.37% (n = 350,000); in the data active means response mostly above about 7.3%, no sharp cut-off; inactive means mostly below about 5.4%; further: actives read high
NTR1 ag: agonists of human NTR1, primary screen, imaging, U2OS cells, beta-arrestin-GFP, high content. Neurotensin receptor type 1 (Homo sapiens), P30989. NTR1-U2OS beta-arrestin-GFP spot imaging, agonist mode. activation, % at 20 µM. AID 493036, 2011. actives 0.17% (n = 330,000);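 active means activation at or above 40% of the spot to cytoplasm intensity ratio, with at least 20 cells analyzed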;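 further: 0% = DMSO without peptide and 100% = 100 nM NTR1 peptide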
Target sequence (P30989 whole entry, looked up): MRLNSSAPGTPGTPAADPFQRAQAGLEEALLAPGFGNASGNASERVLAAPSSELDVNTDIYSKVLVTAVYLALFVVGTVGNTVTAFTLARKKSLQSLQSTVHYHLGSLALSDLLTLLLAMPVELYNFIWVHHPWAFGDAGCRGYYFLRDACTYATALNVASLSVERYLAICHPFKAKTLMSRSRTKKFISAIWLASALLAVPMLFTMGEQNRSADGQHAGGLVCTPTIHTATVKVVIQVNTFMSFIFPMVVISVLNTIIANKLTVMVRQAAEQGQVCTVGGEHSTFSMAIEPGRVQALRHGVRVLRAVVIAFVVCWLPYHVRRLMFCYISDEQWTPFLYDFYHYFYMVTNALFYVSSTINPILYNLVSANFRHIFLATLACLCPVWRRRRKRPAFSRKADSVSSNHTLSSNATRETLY
CRFBP-R2 agonist: agonists of CRF-BP/CRF-R2 complex, primary screen, cell-based, HEK293, calcium dye fluorescence, uHTS. CRF-binding protein / CRF receptor 2 complex (human). calcium dye fluorescence (FLIPR); percent of saturating CRF peptide response. activation, % at 13.2 µM. actives 0.46% (n = 350,000);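 active means activation of at least 50%, plus an integration ratio under a set limit after plate pattern correction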;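 further: plate controls were neutral control wells without compound for no effect and CRF at EC100 for full effect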
The depositor's hits bear a star; x = no result shown.

SMILES	CRFBP-R2 block	V-ATPase pH	NTR1 ag	CRFBP-R2 agonist
O=C(c1cc(=O)[nH]c2ccccc12)N1CCN(c2ccccc2)CC1	-26	-4	0	-1
Cc1cc(N2CCN(S(=O)(=O)c3ccc(Cl)cc3)CC2)c2ccccc2n1	62*	-6	21	0
CN(CC(=O)Nc1cccc(F)c1)C(=O)c1ccc(S(=O)(=O)N2CCCC2)cc1	-5	1	1	-2
O=C(NC1(C(F)(F)F)C(=O)Nc2c1c(=O)[nH]c(=O)n2Cc1ccccc1)c1ccc(Cl)cc1 (stereo unspecified)	62*	-3	1	0
COc1ccc(S(=O)(=O)Nc2ccc3c(c2)C(=O)N([C@H](C)CO)C[C@H](C)[C@@H](CN(C)C(=O)Nc2ccc(C(F)(F)F)cc2)OCCCC[C@H](C)O3)cc1	-6	0	x	0
COc1cccc(CN(C)C(=O)c2cccc(S(=O)(=O)N3CCN(c4ccc(F)cc4)CC3)c2)c1OC	8	3	2	2
CCOc1ccc(N(CC(=O)NCc2ccc(F)cc2)C(=O)c2ccco2)cc1	-11	-1	3	0
Cc1ccc(SCCNC(=O)CN(c2ccc3c(c2)OCO3)S(C)(=O)=O)cc1	3	-4	-1	0
Cc1[nH]c2ccccc2c1C(=O)C(=O)NCc1ccncc1	-22	-1	x	0
COc1cc(OC)c(OC)cc1/C=C1\CCC/C(=C\c2cc(OC)c(OC)cc2OC)C1=O	-10	2	36	13
CC(Oc1ccc(Br)cc1)C(=O)N1CCc2ccccc21 (stereo unspecified)	-164	-2	3	222*
CC(=O)c1ccc(S(=O)(=O)N(C)CC(=O)NCc2ccco2)cc1	10	0	0	-1
Brc1ccc(-c2noc(CCc3ccccc3)n2)o1	61*	0	2	1
Nc1nc(-c2ccc3c(c2)OCCO3)cs1	76*	-5	1	6
Cc1ccccc1C(=O)NNC(=S)NC(=O)c1ccc(Cl)cc1Cl	-62	1	7	158*
OC1COC(c2ccccc2)OC1C(O)C1OC(c2ccccc2)OCC1O (stereo unspecified)	2	0	x	-1
Nc1c(C(=O)N2CCCCCC2)oc2ccccc12	112*	4	4	0
CCOC(=O)c1c(C)[nH]c(C(=O)COC(=O)CCSc2ccccc2)c1C	9	1	3	1
COc1cccc(C(=O)NCCSc2ccc(F)cc2)c1	2	1	-1	0
Cc1ccc(-c2csc3ncnc(SCC(=O)Nc4nnc(C)s4)c23)cc1	-12	0	4	0
NS(=O)(=O)c1ccc(NC(=O)COC(=O)CNC(=O)C23CC4CC(CC(C4)C2)C3)cc1	3	1	0	3
COc1ccc(F)cc1S(=O)(=O)NCC1CCCO1 (stereo unspecified)	3	1	0	0
CCN(CC)c1ccc(/C=C(\C#N)C(=O)c2ccc(Br)cc2)cc1	-329	4	x	301*
C=CCn1c(SCc2ccc(Cl)cc2)nc2c1c(=O)[nH]c(=O)n2C	-12	2	6	-3
O=C(Nc1ccc(SC(F)F)cc1)c1ccc2c(=O)n3c(nc2c1)CCC3	6	5	21	74*
SMILES	CRFBP-R2 block	V-ATPase pH	NTR1 ag	CRFBP-R2 agonist
CN(C)c1ccc(/C=C(\C#N)C(=O)c2ccccc2)cc1	-189	0	x	212*
CC1=Nc2ccccc2/C1=C/c1c(N)n2c(S(=O)(=O)C(C)C)nsc2nc1=O	26	2	0	0
O=C(Cn1nc(CNc2ccc(Cl)cc2)[n+]2c1CCCCC2)c1ccc(Br)cc1	55*	-3	-3	-3
CN(CCCOc1ccccc1Br)Cc1ccccc1	-19	3	-1	0
O=C(Cc1ccc(-n2cccc2)cc1)N1CCN(c2ccccc2F)CC1	53*	2	2	-4
CSc1nc2cc(Cl)ccc2s1	52*	0	-1	-1
CC(N=C1NS(=O)(=O)c2ccccc21)C(=O)N1CCc2ccccc2C1 (stereo unspecified)	106*	2	0	1
Cc1ccc(NS(=O)(=O)c2ccc(Cl)c(C(=O)Nc3cccc(C(=O)O)c3)c2)cc1	7	0	0	-3
COc1cccc2c1C(=O)c1c(O)c3c(c(O)c1C2=O)C[C@@](O)(C(C)=O)C[C@@H]3O[C@H]1C[C@H](N)[C@H](O)[C@H](C)O1	-92	-1	x	83*
COCCN1CC(=O)N2C(c3cccc(C)c3)c3[nH]c4ccccc4c3C[C@H]2C1=O (stereo partly specified)	-24	-5	1	13
CCc1noc(C)c1C(=O)N1CCCSC1=Nc1ccccc1	5	-2	1	-3
CCN(CC)c1ccc2c(c1)OC(N)=C(C#N)C2c1cccnc1 (stereo unspecified)	-183	0	0	181*
O=[N+]([O-])c1ccc(NCc2ccc3c(c2)OCO3)cc1	4	-1	0	-1
COc1ccc(C(=O)c2sc3nc(C)cc(-c4cccs4)c3c2N)cc1OC	-132	3	x	108*
COc1ccccc1N1C(=O)C2C(C(=O)c3ccccc3)=NN(c3ccccc3)C2C1=O (stereo unspecified)	-35	-6	1	38
Cc1[nH]c2ccccc2c1C(=O)CN1C(=O)NC(C)(c2ccc(Cl)cc2Cl)C1=O (stereo unspecified)	-199	2	32	67*
CCOC(=O)c1cn2nc(Oc3cccc(F)c3)ccc2n1	62*	0	0	1
Cc1ccc([C@H]2C(C(=O)O)=CC[C@@H](c3ccc(Cl)cc3)N2S(=O)(=O)c2ccc(C)cc2)cc1	66*	2	10	6
CN(CC(=O)NCC(=O)Nc1ccc(F)cc1)C1CCS(=O)(=O)C1 (stereo unspecified)	4	-2	0	0
O=S(=O)(NC1CCCCC1N1CCN(c2ccccc2F)CC1)c1ccc(Cl)cc1 (stereo unspecified)	-66	1	3	93*
COc1ccc(C=Cc2ccc3ccccc3n2)c(OC)c1	-7	-3	x	80*
CC(=O)N1c2ccc(S(=O)(=O)N3CCC(C(=O)NCCc4ccc(Cl)cc4)CC3)cc2CC1C (stereo unspecified)	5	2	0	1
CCCOc1ccccc1C1C(C(=O)OC)=CN(C(C)C)C=C1C(=O)OC	2	2	0	-4
O=C(c1ccc(S(=O)(=O)Nc2ccccc2)cc1)N1CCCC(C(F)(F)F)C1 (stereo unspecified)	-65	4	4	73*
C[C@H](CO)N1C[C@H](C)[C@@H](CN(C)S(=O)(=O)c2ccccc2C#N)OCc2cn(nn2)CCCC1=O	1	0	x	-3
SMILES	CRFBP-R2 block	V-ATPase pH	NTR1 ag	CRFBP-R2 agonist
C=CCNC(=O)c1cccc2c1C(=O)c1ccc(N3CCOCC3)cc1S2(=O)=O	98*	-5	0	4
COc1ccc(/C=C2/SC(=S)N(c3ccc(S(=O)(=O)Nc4nccs4)cc3)C2=O)cc1	1	2	1	3
CCOC(=O)c1cnc(SCCN2CCOCC2)nc1N	6	-1	-1	-2
c1ccc2c(c1)nnn2-c1ncnc2sc3c(c12)CCCC3	62*	-1	5	0
CCc1nnc(NS(=O)(=O)c2ccc(N=Cc3c(C)[nH]n(-c4ccc(Cl)cc4)c3=O)cc2)s1	33	-1	-1	2
COc1ccc(CN(C(=O)c2cccc(OC)c2)C2CCS(=O)(=O)C2)cc1 (stereo unspecified)	-6	-4	0	-1
